Assay outcomes from PubChem BioAssay.
This is a sample that favours compounds with a hit; in the whole collection about 5.4% have one here.
Sm TGR block: S. mansoni TGR enzyme inhibition; purified TGR, DTNB reduction, TNB absorbance 405 nm; AID 485364; Potency, µM (titrated, usually from 114 µM), for inactives: top-dose activity change, negative = inhibition, hits mostly inhibitors; 360,000 compounds, 3% hits; Q962Y6; active = well fitted inhibition curve with a large enough effect; inconclusive = small, poorly fitted or top-dose-only effect; inactive = no such curve, though single readings can be large or run the other way; note: nearly all actives have a fitted effect of over 60% in size
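First, TGR (20 nM dispensed) and NADPH were mixed with compound. Second, a 15 min room-temperature incubation followed. Third, further NADPH and then DTNB were added to start the reaction. Finally, TNB absorbance was monitored kinetically.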
VACV Venus inh: inhibitors of vaccinia virus (Venus reporter). Vaccinia virus Venus reporter expression, fluorescence. Potency, µM (titrated, usually from 36.5 µM), inactives show top-dose activity change, negative = inhibition, hits mostly inhibitors. 330,000 compounds, 0.46% hits. AID 720580; calls by dose curve; tested in A549 cells; note: nearly all actives have a fitted effect of over 30% in size
LASV entry inh: Lassa virus entry inhibition. Lassa virus pseudotype entry inhibition, cell reporter. Potency, µM (series often up to 37.9 µM), for the others: at the top dose activity change, negative = inhibition, usual class: inhibitors. 300,000 compounds, 1.2% hits; calls by dose curve; tested in HEK293 cells; note: nearly all actives have a fitted effect of over 50% in size
FMDV inh: blocks foot and mouth disease virus; FMDV antiviral cell-based qHTS; Potency, µM (doses to about 57.9 µM), for the others: at the top dose activity change, negative = inhibition, most hits filed as inhibitors; 410,000 compounds, 1.2% hits; calls by dose curve; tested in HEK293T cells; note: read-out not given here; nearly all actives have a fitted effect of over 45% in size
Marburg entry inh: Marburg virus entry inhibition. Marburg virus pseudotyped entry inhibition, cell reporter. AID 540276. Potency, µM (top dose mostly 37.8 µM), for inactives: at the top dose activity change, negative = inhibition, most hits filed as inhibitors. 300,000 compounds, 1.8% hits; calls by dose curve; tested in HEK293 cells
Vaccinia mCherry: vaccinia inhibition (mCherry reporter). 310,000 compounds, 0.63% hits. Potency, µM (titrated, usually from 36.5 µM), without a hit: at the highest dose activity change, negative = inhibition, most hits filed as inhibitors. Vaccinia virus mCherry reporter infection, fluorescence; calls by dose curve; tested in A549 cells; note: nearly all actives have a fitted effect of over 35% in size
* marks the source's active call; other numbers are inactive results; i = inactive; ? = inconclusive; . = not tested or not shown; ! = not active in a repeat; [ ] = remark or other dose. % is set by controls: 0 for no effect and ±100 for the full control effect; potency is the fitted concentration of half-maximal effect.

SMILES | Sm TGR block | VACV Venus inh | LASV entry inh | FMDV inh | Marburg entry inh | Vaccinia mCherry
COc1ccccc1-c1c(-c2ccc(O)cc2O)n[nH]c1C(F)(F)F | 4% | . | . | 16µM* | . | .
NC(=S)N/N=C1\CC(c2ccc3c(c2)OCCO3)Oc2ccc(F)cc21 (stereo not drawn) | 17% | ? | ? | -26% | ? | 11µM*
CCOc1cc(NC(=O)C2CC2)c(OCC)cc1NC(=O)c1ccccc1OCC | -1% | -26% | ? | -29% | 10µM* | -15%
O=C(O)c1ccccc1C(=O)N1CCN(C(=O)c2ccccc2Cl)CC1 | 89µM* | 5% | -7% | 8% | -10%[46.1 µM] | -22%
COc1ccc(Nc2nn3c(=O)c4cc5c(cc4nc3s2)OCO5)c(OC)c1 | 9% | -1% | ? | 1% | -11%[46.1 µM] | -3%
COC(=O)c1cccc(Nc2c(-c3ccc(O)cc3)nc3nc[nH]n23)c1 | ? | -2% | -18%[46.1 µM] | -8% | . | -12%
COc1cc(CNc2ccc(N3CCCC3)cc2)cc(Cl)c1OC | . | -11% | ? | -29% | ? | -6%
Cc1ccc2c(c1)C(N1CCCC1=O)CC(c1ccco1)N2 (stereo not drawn) | 10µM* | -22% | ? | -51% | ? | -25%
Cc1c(C(=O)NCc2ccccc2Cl)sc2ncnc(NCC3CCCO3)c12 (stereo not drawn) | . | 13% | . | -1% | . | -7%
Cc1ccc(-n2nnnc2-c2ccccc2)cc1 | -1% | -22% | ? | 2% | ? | -10%
O=C1c2ccc(O)c(O)c2C(=O)c2c(O)ccc(O)c21 | . | 70% | . | 22µM* | . | 46%
O=C(NC1CCCCC1)C(c1ccccc1)N(Cc1ccc2c(c1)OCO2)C(=O)c1cnsn1 (stereo not drawn) | -16% | -16% | ? | 8% | 11µM* | i
CSc1nnc(CCNC(=O)/C=C/c2cccc(F)c2)n1-c1ccc(F)cc1 | . | -14% | . | -15% | . | i
COc1ccc(N2C(=O)C3C(C2=O)C(C(=O)c2ccc(Cl)cc2)N2CCCC32)cc1 (stereo not drawn) | 25µM* | 17% | 8% | ? | ? | -8%
COC(=O)/C=c1/sc2nc3ccccc3n2c1=O | 8% | -4% | ? | 2% | 18% | -12%
Clc1cccc(CSc2nnc(C3CCNCC3)o2)c1 | -3% | 2% | 19%[46.1 µM] | 17% | -26%[46.1 µM] | -15%
COc1cc(NC(=O)CCc2c(C)nc3c4c(C)cc(C)nc4nn3c2C)cc(OC)c1 | -13% | ? | 9%[46.1 µM] | ? | -4%[46.1 µM] | -21%
Cc1noc(C)c1COc1cccc(C(=O)NCCc2c[nH]c3ccccc23)c1 | -1% | -18% | 10µM* | -18% | ? | ?
COc1cc(/C=C2/C(=O)N(c3ccc(Br)cc3)N=C2C)cc(OC)c1OC | 14% | . | . | ? | . | .
CCCCN(Cc1cc2cc(OC)ccc2[nH]c1=O)C(=O)c1ccco1 | 45µM* | -9% | -1% | 0% | -28% | .
OC(COc1ccc2cc(Br)ccc2c1)CN1CCCC1 (stereo not drawn) | 1% | . | 0% | -7% | 8.2µM* | .
CC1(OC(=O)C2CCCC2)C(=O)C=C2C=C(c3ccsc3)N(c3cccc(C#N)c3)C=C2C1=O (stereo not drawn) | . | . | . | . | 11%[14.2 µM] | .
O=C(Nc1ccc(F)cc1F)C(Cc1ccccc1)N1Cc2ccccc2C1=O (stereo not drawn) | 0% | -11% | 0%[46.1 µM] | 18% | . | i
Cc1cccc(OCC(=O)NNC(=O)C2CCN(c3ncnc4sc(C)c(C)c34)CC2)c1 | 1% | -26% | -1% | 28µM* | -29% | -11%
CCCOc1ccc(C2c3c(-c4ccccc4O)n[nH]c3C(=O)N2CCCOCC)cc1OCC (stereo not drawn) | -6% | -17% | ? | -11% | ? | -10%
c1ccc2c(c1)nc1n2CC2CON(C3CCCCC3)C12 (stereo not drawn) | 2% | -15% | . | 11% | . | ?
